We go through seven sequences from the supplement of paper PMC6555819.

What all share (test): PBM binding z-score (relative to random genomic background probes); higher = stronger binding; sequences stand for … in GC…GCGATTGACAGCGTAGAATGAAGG
For assay [1], the system named is PPARg:RXRa DBDmut IVT, anti-RXR (DBD mutation: RXRa K156A/R161A, NR concentration 270 nM, RXRa partner concentration 90 nM). Summed up: (§1)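 Binding buffer was PBS pH 7.4 with 2% milk, 0.02% Triton X-100, 1 mM DTT, 0.2 mg/mL BSA and 0.4 mg/ml salmon testes DNA. In it, ligand-free nuclear receptor dimers were incubated 1 h on custom Agilent 4×180K protein-binding microarrays carrying double-stranded probes. Antibodies against each partner (one per run) detected binding, and z-scores were calculated against random background probes after regression normalization of scanned fluorescence.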

Assay [2] relates to PPARg:RXRa IVT, anti-PPARg (NR concentration 270 nM, RXRa partner concentration 90 nM). Summed up: as §1
Assay [3] concerns PPARg DBDmut:RXRa IVT, anti-PPARg (DBD mutation: PPARg1 K132A/R137A, NR concentration 270 nM, RXRa partner concentration 90 nM). An outline of the steps: as §1
Assay [4] deals with PPARg DBDmut IVT, anti-PPARg (DBD mutation: PPARg1 K132A/R137A, NR concentration 270 nM). Summed up: as §1
Assay [5] relates to PPARg homodimer (NR concentration 180 nM). Summed up:
as §1

The test system of assay [6] is PXR:RXRa (NR concentration 270 nM, RXRa partner concentration 90 nM). An outline of the steps: as §1
Assay [7] deals with PXR homodimer (NR concentration 270 nM). Summed up:
as §1

Assay [8] concerns RARa:RXR (NR concentration 270 nM, RXRa partner concentration 90 nM). An outline of the steps:
as §1

Assay [9] relates to RARa homodimer (NR concentration 270 nM). Summed up: as §1
Assay [10] deals with RARb:RXRa (NR concentration 270 nM, RXRa partner concentration 90 nM). Summed up: as §1
Assay [11] concerns RARb homodimer (NR concentration 270 nM). Summed up: as §1
The test system of assay [12] is RARg:RXRa (NR concentration 270 nM, RXRa partner concentration 90 nM). Summed up: as §1
Assay [13] concerns RARg homodimer (NR concentration 270 nM). Summed up: as §1
For assay [14], the system named is RXRa DBDmut IVT, anti-RXR (DBD mutation: RXRa K156A/R161A, NR concentration 90 nM). An outline of the steps: as §1
The test system of assay [15] is RXRa homodimer (NR concentration 180 nM). An outline of the steps:
as §1

Assay [16] concerns THRa:RXRa (NR concentration 90 nM, RXRa partner concentration 90 nM). An outline of the steps: as §1
The test system of assay [17] is THRa homodimer (NR concentration 90 nM). Summed up:
as §1

Assay [18] has as its system VDR homodimer (NR concentration 270 nM). Summed up: as §1

As to CAAACTAGGTCACGAAAGGTCAATGTCGAATGAC, the PBM binding z-score in [1] is 8.46; in [2], 9.35; in assay [3], 5.05; in assay [4] it was 3.62; in assay [5], 4.79; in assay [6], 6.78. Further, the PBM binding z-score amounted to 1.92 in assay [7]; 7.1 in assay [8]; 1.91 in [9]; 5.86 in [10]; 5.73 in assay [11]; 7.46 in assay [12]. The PBM binding z-score in [13] stood at 8.51; in assay [14], 2.11; in assay [15] it was 7.37; in assay [16], 5.27; in assay [17], 2.55; in assay [18], 2.77.
In the case of ATATGTAGGTTAAGGCTCATTCAGGTTGGTTCGC, the PBM binding z-score in [1] was 7.51; in assay [2], 7.12; in [3] it was 5.15; in assay [4], 3.53; in assay [5], 2.08; in [6] it was 0.38. The PBM binding z-score in [7] is 0.413; in assay [8], 0.411; in assay [9], 0.882; in assay [10] it was 1.02; in assay [11] it was 0.698; in [12], 0.684. The PBM binding z-score came to 0.622 in [13]; 0.534 in assay [14]; 0.844 in assay [15]; 0.76 in assay [16]; 0.71 in [17]; 0.761 in assay [18].
As to TCTTGTAGATGAAAGGTTAAGAAAGCCGAAGCCT, the PBM binding z-score in assay [1] worked out at 2.04; in [2] it was 2.16; in assay [3] it was 0.389; in assay [4], 0.195; in assay [5] it was 0.811; in [6] it was 1.29. Further, the PBM binding z-score in assay [7] was 0.117; in assay [8] it was 2.05; in assay [9], 0.435; in assay [10], 1.73; in [11], 1.17; in assay [12] it was 1.2. In addition, the PBM binding z-score was 0.987 in assay [13]; 1.1 in assay [14]; 2.39 in assay [15]; 0.806 in [16]; -0.431 in [17]; -0.24 in [18].
Turning to ACAGTCAGGTGATGAAGGTAACTCAGGCTATCAT, the PBM binding z-score was 0.347 in assay [1]; 0.415 in assay [2]; 0.348 in assay [3]; 0.294 in assay [4]; 0.022 in assay [5]; -0.36 in [6]. Moreover, the PBM binding z-score in assay [7] is -0.211; in assay [8], 0.136; in assay [9], -0.284; in assay [10] it was 0.503; in assay [11] it was 0.23; in assay [12] it was 0.23. The PBM binding z-score in [13] was 0.365; in [14] it was -0.243; in assay [15], 0.405; in assay [16], 1.19; in [17], 0.0421; in assay [18], -0.453.
As to ACTAGTTGGTGAGCTGAGGTCACACACAATTCGG, the PBM binding z-score was 0.913 in assay [1]; 1.97 in assay [2]; 0.121 in assay [3]; 0.0784 in assay [4]; 2.24 in assay [5]; 4.76 in [6]. Further, the PBM binding z-score in assay [7] is 1.9; in assay [8], 4.65; in assay [9], 0.439; in assay [10] it was 2.98; in assay [11] it was 3.86; in assay [12], 3.85. For the same sequence, the PBM binding z-score was 3.11 in [13]; 0.874 in [14]; 4.01 in assay [15]; 4.44 in assay [16]; 5.07 in assay [17]; 3.31 in assay [18].
Consider GCGACTGGGGCAAAGCAGGTTACCACAAGGTTGG, for which the PBM binding z-score in assay [1] was 4.37; in assay [2], 3.9; in assay [3], -0.49; in [4], -1.47; in assay [5], 0.0526; in assay [6], 0.473. Besides, the PBM binding z-score in assay [7] is -0.466; in [8], 0.796; in [9], -0.331; in [10], 0.888; in [11] it was 1.08; in [12], 0.456. In addition, the PBM binding z-score in assay [13] is 0.439; in [14], -0.219; in assay [15] it was 0.39; in assay [16], 3.04; in assay [17], -0.328; in assay [18], -0.626.
With TCGCGTAGGTTAGGGGCATTCAGAATGGCGTCGA, the PBM binding z-score in [1] is 0.918; in assay [2], -0.148; in [3], -0.436; in assay [4] it was -0.621; in [5], -0.168; in assay [6], 0.489. Besides, the PBM binding z-score in assay [7] was 0.0303; in [8], 0.615; in [9], -0.246; in [10], 1.18; in assay [11], 0.811; in [12], 0.412. The PBM binding z-score is 0.26 in [13]; 0.518 in [14]; 0.821 in assay [15]; 0.842 in [16]; 0.102 in assay [17]; 0.649 in assay [18].
